From PubChem BioAssay (NCATS)
The source made the active and inactive calls. How the calls were made is not given here.

test system: HIV-1 nucleocapsid protein NCp7 (binding to TG oligonucleotide); assay: HIV Nucleocapsid (AID 346); conditions: HIV-1 NC / fluorescein-TGTGTGTG probe, fluorescence polarization;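 further: potency is for inhibitors that block NC binding and lower polarization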
Summary of the method: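 Fluorescence polarization binding of 100 nM HIV-1 NC to 10 nM fluorescein-labelled TG4xF oligonucleotide. Buffer was Hepes pH 7.5 with 250mM NaCl, 1uM ZnCl2, TCEP and 2-mercaptoethanol. Compounds were incubated 1 hr at room temperature before the read.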
Potency means the concentration at half of the fitted maximal effect.

SMILES	Potency
Cc1nc2cnc(N3CCNCC3)nc2n(Cc2cccs2)c1=O	> 4 µM (inactive)
COCCNc1ncnc2ccc(-c3ccccc3CN(C)C)cc12	> 20 µM (inactive)
Cc1noc(C)c1-c1ccc2ncnc(NCc3ccccc3)c2c1	> 20 µM (inactive)
CS(=O)(=O)Nc1cccc(-c2nc(N3CCNCC3)c3ccccc3n2)c1	> 20 µM (inactive)
O=c1c(-c2ccc(Cl)cc2)nc2cnc(N3CCOCC3)nc2n1C[C@H]1CCCO1	> 20 µM (inactive)
Clc1ccccc1-c1nccc(NCCN2CCOCC2)n1	> 20 µM (inactive)
COc1ccccc1-c1ccc2ncnc(NC3CCNCC3)c2c1	> 20 µM (inactive)
Cc1cccc(CNc2nc(-c3ccc4c(c3)OCO4)nc3ccccc23)c1	> 20 µM (inactive)
Cc1noc(C)c1-c1ccc2ncnc(NC3CC3)c2c1	> 20 µM (inactive)
Cn1cccc1C(=O)N1CCC2(CCN(Cc3ccc(C#N)cc3)CC2)CC1	> 20 µM (inactive)
CC(=O)NCCNc1nc(-c2ccccc2C(F)(F)F)nc2ccccc12	> 20 µM (inactive)
c1ccc2c(Nc3ccncc3)nc(-c3ccc4c(c3)OCO4)nc2c1	> 20 µM (inactive)
N#Cc1ccc(CN2CCCC3(CCN(C(=O)c4csnn4)CC3)C2)cc1	> 20 µM (inactive)
O=c1cnc2cnc(N3CCNCC3)nc2n1C1CC1	> 20 µM (inactive)
COc1ccc(-c2nc3cncnc3n(-c3ccccc3)c2=O)cc1	> 20 µM (inactive)
COc1ccccc1-c1ccc2ncnc(N(C)C)c2c1	> 20 µM (inactive)
